Experimental data as given in PubChem BioAssay AID624417 (National Center for Advancing Translational Sciences (NCATS), 2012).
Out of some 410,000 compounds screened, about 6,400 (1.6%) were called active. Inconclusive results (about 20%) are left out. Calls follow the shape of the dose curve; as a rule, active = well fitted inhibition curve with a large enough effect; inconclusive = small, poorly fitted or top-dose-only effect; inactive = no such curve, though single readings can be large or run the other way. The sample as a whole holds a higher share of actives than the screen did.

These compounds were tested against Glucagon-like peptide 1 receptor (Homo sapiens) (UniProt P43220) (assay: qHTS of GLP-1 Receptor Inverse Agonists (Inhibition Mode)). Settings: HEK293 GLP-1R CRE-luciferase, luminescence, 24 h, GLP-1R form is constitutively active; series mostly up to 38.3 µM.
Text: The overall goal of this project was to develop a novel assay for discovering small molecule ligands for class B1 G protein-coupled receptors (GPCRs). Very few agonists (or inverse agonists in inhibition mode) with generally weak activity for this entire group of physiologically important receptors are known to date. To establish proof-of-principle that this critical bottleneck can be overcome with a suitable screening approach, our studies focused on the class B1 receptor for glucagon-like peptide-1 (GLP-1R), a potential therapeutic target for diabetes and neurodegenerative disease. The assay was developed using a cell-based functional readout. Toward this goal, stably transfected HEK293 cell clones were established that co-express (i) a cAMP-responsive luciferase reporter gene, and (ii) constitutively active GLP-1R that upon ligand interaction inhibit (inverse agonists) the luciferase activity. In addition, two control cell lines were developed: (i) one that express only the cAMP-responsive reporter gene to enable initial exclusion of GLP-1R independent effects of candidate probes; and (ii) one with the reported gene cloned with another constitutively active orphan receptor GPR119 to enable exclusion of GLP-1R independent inhibitor effects of candidate inverse agonists. To that end, this assay was optimized for 1536-well format and screened against the MLSMR. […] NIH Molecular Libraries Probe Production Network [MLPCN] NIH Chemical Genomics Center [NCGC] Grant: NS064851 PI Name: Martin Beinborn, Tufts Medical Center
Six ul of cell suspension (200 cells/uL in DMEM + 10% Nu serum + 1% pen-strep) is dispensed in a white solid 1536-well plate. The plates are incubated for 12 hours at 37 deg C at 5% CO2 followed by addition of 23 nL compounds. After 24 hr incubation at 37 deg C and 5% CO2, 3 uL of luciferase assay detection reagent is added. A luminescence read is obtained on the PerkinElmer Viewlux after 12 min incubation at room temperature.
Also: nearly all actives have a fitted effect of over 55% in size.
Potency is read from the fitted curve at half-maximal effect.

Sequence of Glucagon-like peptide 1 receptor (Homo sapiens) (P43220 whole entry, looked up): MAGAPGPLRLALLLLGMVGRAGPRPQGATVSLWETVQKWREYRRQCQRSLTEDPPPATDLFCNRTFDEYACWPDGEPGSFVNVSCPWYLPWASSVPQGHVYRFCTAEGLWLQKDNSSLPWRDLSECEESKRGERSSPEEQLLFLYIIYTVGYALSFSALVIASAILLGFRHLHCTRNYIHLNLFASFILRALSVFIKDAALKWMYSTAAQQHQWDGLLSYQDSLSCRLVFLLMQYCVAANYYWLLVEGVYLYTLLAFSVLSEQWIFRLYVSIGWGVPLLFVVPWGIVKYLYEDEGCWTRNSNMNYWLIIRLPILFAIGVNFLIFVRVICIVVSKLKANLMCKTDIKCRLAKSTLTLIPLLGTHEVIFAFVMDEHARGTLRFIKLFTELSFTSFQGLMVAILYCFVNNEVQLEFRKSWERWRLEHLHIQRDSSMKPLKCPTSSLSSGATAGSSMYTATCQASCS

Potency, inactive:
CCC(=O)c1ccc(OCC(=O)N(CC)CC2COc3ccccc3O2)cc1 (configuration not stated)
N#C/C(=C(/O)Cc1cccc2ccccc12)c1nc2ccccc2s1
O=S(=O)(c1ccc2ccccc2c1)N1CCN(S(=O)(=O)N2CCOCC2)CC1
C[C@@H]1CN([C@@H](C)CO)C(=O)CCCn2nncc2CO[C@@H]1CN(C)S(=O)(=O)c1ccc(-c2ccccc2)cc1
c1ccc2c(CNn3cnnc3)cccc2c1
Cc1cccc(N2CCN(C(=O)c3cccc(N4C(=O)C5C6C=CC(C6)C5C4=O)c3)CC2)c1C (configuration not stated)
O=C(NCCS(=O)(=O)N1CCN(c2ccccc2)CC1)c1cc(=O)c2ccccc2o1
CCCCn1nnnc1C(c1ccccc1)N1CCN(c2ccccc2OC)CC1 (configuration not stated)
Cc1cc(C)c2sc(NC(=O)c3ccc(S(=O)(=O)N4CCCC4)cc3)nc2c1
Cc1ccc(S(=O)(=O)N2C[C@H]3C(=O)C[C@@H](c4cccc5ccccc45)N(S(=O)(=O)c4ccc(C)cc4)[C@H]3C[C@H]2c2ccc(Cl)cc2)cc1
CC1(C(=O)NS(=O)(=O)c2ccc(C#N)cc2)CCN1C(=O)c1ccc(C2CCCCC2)cc1 (configuration not stated)
COC(=O)Cc1ccc(OC2(C)CCN(Cc3ccc4c(c3)OCCO4)C2)cc1 (configuration not stated)
CCC(C(=O)NC(C)(C)C)n1c(-c2ccccc2)nc2ccccc21 (configuration not stated)
Cc1cc(=O)c2ccc(NC(=O)c3ccccc3)cc2[nH]1
CCOC(=O)c1cc(-c2sc(NC(=O)c3ccccc3)nc2C)n(CCO)n1
Cc1ccc(C(O)c2ncc(-c3ccccc3F)[nH]2)cc1F (configuration not stated)
CC(OC(=O)c1ccc(NC(=O)CC#N)cc1)C(=O)Nc1ccc(S(=O)(=O)N2CCCC2)cc1 (configuration not stated)
COc1cccc(N2CCN(C(=O)CCCCCn3c(=O)[nH]c4ccccc4c3=O)CC2)c1
COC(=O)C1(C(=O)OC)C/C=C\CN(S(=O)(=O)c2ccccc2[N+](=O)[O-])CCC1
CCN1CCN(CCNC(=O)c2ccc3c(c2)NC(=O)/C(=C\c2cccc(Cl)c2)S3)CC1
CCCNC(=O)c1cc(C2CCCN(C(=O)c3ccc4c(c3)CCO4)C2)on1 (configuration not stated)
Cc1nc(Nc2ccccc2F)c2nnn(Cc3ccccc3Cl)c2n1
C[C@H]1CN([C@@H](C)CO)C(=O)c2cc(-c3ccccc3F)cnc2O[C@H]1CN(C)C(=O)C1CCOCC1
O=C(CSc1ncn[nH]1)Nc1nc2c(F)c(F)c(F)cc2s1
O[C@H]1CN(Cc2cccs2)[C@@H](c2ccc(Cl)cc2)C[C@@H]1n1cc(C2CC2)nn1
CC(C)(C)c1ccc(S(=O)(=O)NC(=O)C2(C)CCN2C(=O)CC2CC2)cc1 (configuration not stated)
O=[N+]([O-])c1ccc(CN2CC(N3CC=CC3)CS2(=O)=O)cc1 (configuration not stated)
CCOc1ccc(S(=O)(=O)NCCC(=O)NNC(=O)c2ccc(F)cc2)cc1
CCCC(=O)N1CCC1(C)C(=O)Nc1ccc(-n2cncn2)cc1 (configuration not stated)
O=C1c2ccccc2C(=O)N1Cc1cc(-c2ccccc2Cl)no1
COc1cc(C)c(CN2CCN(C(=O)CCC(=O)c3ccc(C)s3)CC2)cc1OC
CNc1cnc(-c2cc(OC)c(OC)c(OC)c2)cn1
Brc1ccc(Nc2c3c(nc4ncnn24)CCC3)cc1
O=S1(=O)CC(N2CCN(Cc3ccccc3F)CC2)CN1Cc1cn(Cc2ccccc2)nn1 (configuration not stated)
CCOC(=O)C1CCc2nc3ccccc3c(=O)n21 (configuration not stated)
CCOC(=O)C1=CCC2C(=O)N(Cc3ccccc3)C(=O)C12 (configuration not stated)
CC(C)N1C(=O)c2ccccc2NC(=O)C1C(=O)NCc1cccs1 (configuration not stated)
CCC(C)CN1C(=O)CN(S(C)(=O)=O)CC1(C)C(=O)Nc1ccc2c(c1)OCCO2 (configuration not stated)
CCc1ccc([C@@H]2CC(=O)[C@@H]3CN(S(=O)(=O)c4ccc(C)cc4)[C@H](c4ccc(Cl)cc4)C[C@@H]3N2S(=O)(=O)c2ccc(C)cc2)cc1
CC1(C2CC2)NC(=O)N(CC(=O)N2CCN(c3ccccc3F)CC2)C1=O (configuration not stated)
OC[C@H]1O[C@@H](c2nc(-c3nc(-c4ccc(F)cc4)no3)cs2)[C@H](O)[C@@H](O)[C@H]1O
O=C(COc1ccc(S(=O)(=O)N2CCCC2)cc1[N+](=O)[O-])N1CCCCC1
O=C(O)c1ccccc1Cc1ccc(F)c2ccccc12
COc1ccc(CSc2nc(N3CCOCC3)c3c(c2C#N)CC(C)(C)OC3)cc1
CCc1noc(C)c1C(=O)OCC(=O)c1ccc(NC(=O)CC(C)C)cc1
O=C(OCc1cn([C@H]2C[C@H](c3ccccc3)N(C(=O)c3cccs3)C[C@@H]2O)nn1)c1ccccc1
COc1ccc(NC(=O)CN2C(=O)C(c3ccccc3)=NC23CCCCCC3)cc1OC
COC(=O)[C@H]1[C@H]2C[C@H]3c4[nH]c5ccccc5c4CCN3C[C@@H]2CC[C@@H]1O
COc1ccc(CNCCCO)cc1OC
Cc1ccc(C(=O)NCCNS(=O)(=O)c2ccccc2)cc1
C[C@H]1CN([C@@H](C)CO)C(=O)CCCn2cc(nn2)CO[C@@H]1CN(C)S(=O)(=O)c1ccc(-c2ccccc2)cc1
CCc1cc(=O)oc2c(C)c(OCC(=O)NCCN3CCOCC3)ccc12
CCOC(=O)c1cc2cc(OC)ccc2n1C1CCN(C)CC1
CC(C)(C)C(=O)c1c(N)[nH]c(C(=O)c2ccccc2)c1-c1ccc(F)cc1
CCc1nc2ccc(C(=O)NC3CCN(Cc4ccccc4)CC3)cn2c1N(C)CCN1CCOCC1
CCc1c(N=O)c(-c2ccccc2)n(O)[n+]1[O-]
CC(C)(C)NC(=O)Cn1nnc(-c2ccccc2Cl)n1
COCCNc1ncnc2c1ncn2[C@H]1CN(CCN2CCOCC2)C[C@@H](CO)O1
CCCC(=O)N1CCC1(C)C(=O)NCc1ccc(SC)cc1 (configuration not stated)
CC(C)C[C@H]1CNC(=O)C(=O)N1C[C@@H]1CCCN1C[C@H](Cc1ccccc1)N1C[C@H](CC(C)C)N(CC2CCCCCC2)C(=O)C1=O
COc1cccc(-c2nc(CS(=O)(=O)CC(=O)NCCc3ccc(OC)c(OC)c3)c(C)o2)c1
CCCNC(=O)c1cc(C2CCCCN2S(=O)(=O)c2cn(C)cn2)on1 (configuration not stated)
Nc1nonc1-n1nnc(C(=O)N/N=C/C2CCCCC2)c1-c1ccccc1
CCc1nc2ccc(C(=O)NC3CCN(Cc4ccccc4)CC3)cn2c1N(CC)CCOC
Cc1ccc([C@@H]2CC(=O)[C@@H]3CN(S(=O)(=O)c4ccc(C)cc4)[C@H](c4ccccc4F)C[C@@H]3N2S(=O)(=O)c2ccc(Cl)cc2)cc1
O=C(NCCC1CCCCN1S(=O)(=O)c1ccc(F)cc1)C(=O)NC1CC1 (configuration not stated)
CN(c1ccc(OCC(=O)O)cc1)S(=O)(=O)c1ccc2ccccc2c1
CN(CCO)C(=O)c1nc[nH]c1C(=O)N(C)Cc1ccccc1
COc1ccc(CNC(=O)CN2C(=O)c3ccccc3S2(=O)=O)cc1
C[C@@H]1CN([C@@H](C)CO)C(=O)c2cc(NS(C)(=O)=O)ccc2O[C@@H](C)CCCCO[C@H]1CN(C)C(=O)Nc1ccc2c(c1)OCO2
Cc1cc(Cl)ccc1OCCCC(=O)NCc1ccncc1
CCc1nc2c(OCCc3cccc(OC)c3)cccn2c1N(C)C(=O)c1ccc(C)cc1
COc1ccc(/C=C/C(=O)Nc2ccc(C34CC5CC(CC(O)(C5)C3)C4)cc2)cc1OC
COCCNC(=O)c1ccccc1-c1nc(-c2ccccc2Cl)no1
COc1ccc(C(C)(NC(C)=O)c2nc(-c3ccc(S(C)(=O)=O)cc3)cs2)cc1 (configuration not stated)
Cc1nn(Cc2ccccc2)c(C)c1CNC(=O)c1ccc(F)c(S(=O)(=O)N2CCOCC2)c1
C=CC[C@@H](CC(=O)N[C@@H](CO)Cc1ccccc1)C(=O)N[C@H](COC(=O)[C@H](CC=C)CC(=O)OC(C)(C)C)Cc1ccccc1
COc1ccc(OC)c(NC(=O)C2CCCN2S(=O)(=O)c2ccc3c(c2)CC(C)N3C(C)=O)c1 (configuration not stated)
COC(=O)C[C@@H]1C=C[C@@H](NS(=O)(=O)c2cccc(OC)c2)[C@@H](CO)O1
CCNC(=S)Nc1cccc(Cl)c1C
c1cc(-c2ccc3[nH]ccc3c2)n2ccnc2c1
Cc1ccccc1OCC(=O)Nc1ccc2c(c1)ncn2C
COc1ccc(-c2ccc3c(c2)C2CC3CCN2CCC#N)cc1 (configuration not stated)

Potency, active:
CCOC(=O)N/N=C/c1cn(Cc2ccccc2Cl)c2ccccc12 7.94 µM
O=C(NCCCN1CCN(c2cccc(Cl)c2)CC1)c1nnc(Cc2ccc(F)cc2Cl)o1 12.6 µM
CCCCCOc1ccc(CSC2=NCCN2)cc1[N+](=O)[O-] 3.98 µM
COc1nc(NC2CCCCC2)nc(N2CCCCCC2)n1 5.01 µM
CC1CCc2c(nc3ncnn3c2Nc2ccc(OC(F)(F)F)cc2)C1 (configuration not stated) 11.2 µM
O=C(NCCC1=CCCCC1)C1CCN(Cc2cnn(-c3ccccc3)c2-n2cccc2)CC1 4.47 µM
COc1cccc(CNc2nc(C(F)(F)F)nc3ccccc23)c1 10 µM
Cc1cccc(C)c1N1CCN(S(=O)(=O)N2CCCCC2)CC1 10 µM
O=C(Nc1ccccc1)Oc1cccc2cccnc12 3.98 µM
COc1cc(OC)cc(C(=O)NC2CCN(C(=O)N3c4ccccc4Sc4ccccc43)CC2)c1 10 µM
CCC1=Nc2cc(C(=O)NCCCN3CCOCC3)ccc2Sc2ccc(Br)cc21 11.2 µM
CCC1=Nc2cc(C(=O)NCCN3CCCC3)ccc2Sc2ccc(C)cc21 3.55 µM
COc1ccc(CCC(=O)NCCc2csc(-c3ccc(Cl)cc3)n2)cc1 10 µM
Cc1ccc(S(=O)(=O)N(CC(=O)Nc2cccnc2)c2ccc(Br)cc2)cc1 11.2 µM
Cc1ccc(CNC(=O)CN2CCN(Cc3ccc(Cl)cc3)C2=O)cc1 7.94 µM
COc1ccc(C2OC(CCc3ccccc3)Cc3[nH]c(=S)[nH]c(=O)c32)cc1 (configuration not stated) 10 µM
CC1=NN(c2cccc(Cl)c2)C(=O)C12CC(C)=C(C)CS2 (configuration not stated) 10 µM
C=CC(COCc1ccccc1)N(Cc1ccccc1)S(=O)(=O)c1ccccc1Br (configuration not stated) 10 µM
CC1Cc2ccccc2N1S(=O)(=O)c1cccc(C(=O)NCC(c2ccco2)N2CCCC2)c1 (configuration not stated) 10 µM
